Data taken from PubChem BioAssay (NCATS).
Results filed as inconclusive are left out. Activity calls are given as the source filed them. Calls come from the whole dose curve; as a rule, active = well fitted curve in the direction sought with a large enough effect; inconclusive = small, poorly fitted or top-dose-only effect, or another doubt; inactive = no such curve, though single readings can be large; an effect the other way counts as inactive or inconclusive.

Experiments:
[1] = MultiTox-Fluor Cytotoxicity Assay - LYMP1-001 - Live Cells (AID 947)
[2] = Cell Viability - LYMP1-002 - Assay at 16 hr (AID 948)
Outline: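 LYMP1-002 human lymphoblastoid cells, 2500/well, were treated with compounds for 16 hr at 37 C in complete medium. Viability was read as intracellular ATP by CellTiter-Glo luminescence, and AC50 was derived from a Hill fit to concentration-response data.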

[3] = MultiTox-Fluor Cytotoxicity Assay - LYMP1-003 - Dead Cells (AID 961); note: nearly all actives have a fitted effect of over 70% in size
Outline: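 Human lymphoblastoid LYMP1-003 cells (2500/well) were treated with compounds for 16 hr at 37 C in complete medium. Dead-cell protease release was read by bis-AAF-R110 fluorescence (Ex/Em 485/520). AC50 came from Hill fits, normalized to DMSO and 15 uM tetraoctylammonium bromide.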

[4] = MultiTox-Fluor Cytotoxicity Assay - LYMP1-003 - Live Cells (AID 962);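 note: cytotoxic hits lower the live-cell protease signal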
Outline: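 LYMP1-003 human lymphoblastoid cells (2500/well) in complete medium were preincubated 5 hr at 37 C, then exposed to compounds for 16 hr at 37 C. Live-cell protease cleavage of GF-AFC read by fluorescence (Ex/Em 405/510); AC50 from Hill fits.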

[5] = Cell Viability - LYMP1-003 - Assay at 24 hr (AID 963)
Outline: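 Human lymphoblastoid LYMP1-003 cells (2500/well) were rested 5 hr at 37 C, then exposed to compounds in complete medium for 24 hr at 37 C. Cellular ATP was quantified by CellTiter-Glo luminescence, and AC50 values came from Hill fits of concentration-response data.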

[6] = Cell Viability - LYMP1-003 - Assay at 40 hr (AID 964); note: series mostly up to about 92 µM; nearly all actives have a fitted effect of over 60% in size
Outline: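 Human lymphoblastoid LYMP1-003 cells, 2500/well in complete medium, rested 5 hr at 37 C, then exposed to compounds for 40 hr at 37 C. Viability read as intracellular ATP by CellTiter-Glo luminescence; AC50 from Hill fits of concentration-response data.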

[7] = Cell Viability - LYMP2-003 (AID 965);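 note: cells exposed to compounds for 24 h before reading; nearly all actives have a fitted effect of over 50% in size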
Outline: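 Human lymphoblastoid LYMP2-003 cells, 2500/well, exposed to compounds for 24 h at 37 C in complete medium. Viability read as intracellular ATP by CellTiter-Glo luminescence; AC50 from Hill-equation fits of qHTS concentration-response data.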

[8] = Cell Viability - LYMP2-004 (AID 966); note: nearly all actives have a fitted effect of over 65% in size
Outline: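 Human lymphoblastoid cells (2500/well) in complete medium were treated with compounds for 24 hr at 37 C, then intracellular ATP was measured by CellTiter-Glo luminescence. AC50 values came from Hill-equation fits of concentration-response data.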

[9] = Cell Viability - LYMP2-009 (AID 968); note: series mostly up to about 92 µM; nearly all actives have a fitted effect of over 55% in size
[10] = Cell Viability - LYMP2-011 (AID 969); note: nearly all actives have a fitted effect of over 60% in size
Outline: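 Human lymphoblastoid cells (2500/well) were plated in complete medium, preincubated 5 hr at 37 C, then exposed to compounds for 24 hr at 37 C. Intracellular ATP was read by CellTiter-Glo luminescence, and AC50 came from Hill-equation concentration-response fits.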

[11] = Cell Viability - LYMP2-013 (AID 970); note: series mostly up to about 92 µM; nearly all actives have a fitted effect of over 55% in size
Outline: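 Human lymphoblastoid cells, 2500/well, were preincubated 5 hr at 37 C, then treated with compounds for 24 hr at 37 C in complete medium. Intracellular ATP was read by CellTiter-Glo luminescence; AC50 from Hill-equation fits of concentration-response data.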

[12] = Cell Viability - LYMP2-015 (AID 971); note: nearly all actives have a fitted effect of over 55% in size
Outline: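 Human lymphoblastoid cells (2500/well) in complete medium were preincubated 5 hr at 37 C, then compound-treated 24 hr at 37 C. Intracellular ATP was read by CellTiter-Glo luminescence after 30 min at room temperature; AC50 came from Hill-equation concentration-response fits.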

[13] = Cell Viability - LYMP2-017 (AID 972); note: series mostly up to about 92 µM; nearly all actives have a fitted effect of over 55% in size
Outline: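 Human lymphoblastoid cells (2500/well) were seeded in complete medium, held 5 hr at 37 C, then exposed to compounds for 24 hr at 37 C. Intracellular ATP was read by CellTiter-Glo luminescence after 30 min at room temperature, with AC50 values from Hill-equation fits.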

[14] = Cell Viability - LYMP2-019 (AID 973); note: nearly all actives have a fitted effect of over 55% in size
Outline: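 Human lymphoblastoid cells were seeded at 2500 cells/well, preincubated 5 hr at 37 C, then exposed to compounds for 24 hr at 37 C in complete medium. Intracellular ATP was measured by CellTiter-Glo luminescence; AC50 from Hill fits.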

[15] = Cell Viability - LYMP2-021 (AID 974)
Outline: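 Human lymphoblastoid cells (2500/well) were preincubated 5 hr at 37 C, then exposed to compounds for 24 hr at 37 C in complete medium. Intracellular ATP was read by CellTiter-Glo luminescence; AC50 came from Hill-equation fits of concentration-response data.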

[16] = Cell Viability - LYMP2-023 (AID 975)
Outline: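 Human lymphoblastoid cells (2500/well) were preincubated 5 hr at 37 C, then exposed to compounds for 24 hr at 37 C in complete medium. Cellular ATP was read by CellTiter-Glo luminescence, and AC50 came from Hill-equation fits.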

[17] = Cell Viability - LYMP2-025 (AID 976); note: series mostly up to about 92 µM
Outline: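 Human lymphoblastoid LYMP2-025 cells (2500/well) were pre-incubated 5 hr at 37 C, then treated with compounds for 24 hr at 37 C in complete medium. Viability was read as intracellular ATP by CellTiter-Glo luminescence; AC50 from Hill fits.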

[18] = Cell Viability - LYMP2-002 (AID 977); note: series mostly up to about 92 µM
Outline: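 Luminescent ATP readout (CellTiter-Glo, 30 min room temperature) after 24 h compound exposure at 37 C of a human lymphoblastoid line, 2500 cells/well. AC50 values derived by standard Hill fitting of qHTS concentration-response data.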

[19] = Cell Viability - LYMP2-006 (AID 978); note: series mostly up to about 92 µM; nearly all actives have a fitted effect of over 60% in size
Outline: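 Human lymphoblastoid cells (LYMP2-006), 2500/well in complete medium, were treated with compound for 24 hr at 37 C. Cellular ATP was read by CellTiter-Glo luminescence after 30 min, and AC50 values came from Hill-equation fits of concentration-response data.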

[20] = Cell Viability - LYMP2-007 (AID 979);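 note: cells exposed to compound for 24 h before reading; nearly all actives have a fitted effect of over 60% in size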
Outline: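 Human lymphoblastoid cells (2500/well) were plated in complete medium, incubated 5 hr at 37 C, then exposed to compounds for 24 hr at 37 C. Intracellular ATP was read by CellTiter-Glo luminescence after 30 min at room temperature; AC50 from Hill fits.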

[21] = Cell Viability - LYMP2-008 (AID 980); note: nearly all actives have a fitted effect of over 60% in size
Outline: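 Human lymphoblastoid cells (2500/well) were plated, held 5 hr at 37 C, then exposed to compounds for 24 hr at 37 C in complete medium. Intracellular ATP was read by CellTiter-Glo luminescence; AC50 from Hill-fitted concentration-response.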

[22] = Cell Viability - LYMP2-010 (AID 981); note: nearly all actives have a fitted effect of over 55% in size
Outline: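 Human lymphoblastoid LYMP2-010 cells (2500/well) were preincubated 5 hr at 37 C, then exposed to compounds for 24 hr at 37 C in complete medium. Intracellular ATP was measured by CellTiter-Glo luminescence after 30 min at room temperature; AC50 from Hill-fitted concentration-response.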

[23] = Cell Viability - LYMP2-012 (AID 982)

Measured: Potency

Oc1c(Cl)c(Cl)c(Cl)c(Cl)c1Cl
inactive: all assays above
